Screening results deposited in PubChem by several laboratories.
Rows were chosen to be rich in hits. Some 0.5% of all compounds tested hit in one or more screens of this group.
E coli growth-1 = counter-screen for AddAB inhibitors: E. coli growth inhibition; E. coli V3065 growth, OD600 absorbance, 18 h; inhibition, % at 11.9 µM; 330,000 compounds, 0.27% hits; AID 449728;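 active = inhibition above the campaign's mean inhibition across all tested compounds plus 3 SD, cut at about 9.9% in these data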;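 also: uninfected addAB+ strain grown without phage in ampicillin broth; 0% = DMSO wells and 100% = ciprofloxacin 0.95 µg/ml wells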
Tat export inh = E. coli Tat transport inhibition | 340,000 compounds, 0.036% hits | inhibition, % at 10 µM | E. coli MC4100 TorA-mCherry Tat export, fluorescence;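 active = mean replicate inhibition at least 50% and at least half of replicates individually reaching 50%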;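 also: exported cargo escapes ClpAP degradation while cytoplasmic cargo is degraded and loses fluorescence; 0% = median of neutral control wells and 100% = median of NaSCN control wells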
E coli growth-2 = blocks Escherichia coli growth. OD600, 23 h; stronger effect = lower value. OD600 absorbance (concentration not given with the values). 330,000 compounds, 0.21% hits. AID 1053175;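 active = OD600 absorbance below the run mean of sample wells minus 3.6 SD, in any replicate, cut at about 0.56 in these data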
phage Ecoli inh = E. coli growth loss with phage present; growth absorbance; inhibition, % at 11.9 µM; 360,000 compounds, 0.26% hits; AID 651602; in the data active = inhibition above about 11%
AddAB inh = less growth of phage-infected E. coli with AddAB; E. coli expressing H. pylori AddAB, absorbance growth; inhibition, % at 11.9 µM; 330,000 compounds, 0.29% hits; in the data active = inhibition above about 12%;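 also: 0% = vehicle wells of infected cells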
AddAB confirm = growth loss of T4-infected E. coli expressing H. pylori AddAB, confirmed. 880 compounds, 64% hits. shares compounds with AddAB inh. inhibition, % at 11.9 µM. AID 488942. E. coli V3065 expressing H. pylori AddAB, T4 phage, OD; T4 phage with gene 2 nonsense mutations;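 active = mean inhibition above a set limit taken from the earlier primary screen, cut at about 13% in these data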;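 also: higher means less bacterial growth since AddAB block lets phage replicate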
RecBCD counter = counter-screen: growth loss of RecBCD+ E. coli with mutant T4 phage | 880 compounds, 73% hits | shares compounds with AddAB inh | inhibition, % at 11.9 µM | E. coli V66 + mutant T4 phage, OD growth;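 active = mean inhibition above the mean of solvent-only control wells plus 3 SD, cut at about 4% in these data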;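 also: optical density read after an 18 h incubation at 37 °C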
Bact viability = reduces bacterial viability, AddAB inhibitor counter-screen | AID 488956 | 880 compounds, 35% hits | shares compounds with AddAB inh | inhibition, % at 11.9 µM | absorbance (AddAB counterscreen); in the data active = inhibition above about 25%
RecBCD conf = confirmation: growth loss of phage-infected RecBCD+ E. coli (RecBCD inhibitor screen). shares compounds with phage Ecoli inh. E. coli V66 + T4 2- phage, growth OD. inhibition, % at 11.9 µM. 890 compounds, 45% hits;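 active = mean inhibition over triplicates exceeding the hit threshold derived in the original primary screen, cut at about 11% in these data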
Ecoli viability = counter-screen for RecBCD inhibitors: inhibitors of bacterial viability. AID 651983. inhibition, % at 11.9 µM. E. coli viability, absorbance (OD) growth. shares compounds with phage Ecoli inh. 890 compounds, 29% hits; in the data active = inhibition above about 20%;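 also: E. coli strain V66 grown with compound alone and no phage infection; 0% = bacteria with DMSO vehicle only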
AddAB counter = growth loss of phage-infected AddAB E. coli, RecBCD counter-screen; shares compounds with phage Ecoli inh; E. coli expressing H. pylori AddAB + T4 phage, OD growth; gene 2 mutant T4, recBCD-deleted host; inhibition, % at 11.9 µM; 890 compounds, 45% hits; AID 651984;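 active = mean inhibition above the solvent-only control wells' mean plus 3 SD, cut at about 22% in these data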;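 also: higher means less bacterial growth from phage killing when AddAB is blocked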
* hit, by the source's call; / = no result shown; ! = a repeat was not active.

SMILES | E coli growth-1 | Tat export inh | E coli growth-2 | phage Ecoli inh | AddAB inh | AddAB confirm | RecBCD counter | Bact viability | RecBCD conf | Ecoli viability | AddAB counter
COc1ccc(CNC(=O)C2CCN(S(=O)(=O)c3cccc4cccnc34)CC2)cc1 | 2.1 | 2.6 | 0.689 | 2.6 | 13.5* | -5.7 | 0.2 | -3.4 | / | / | /
COc1ccccc1NC(=O)NNC(=O)c1cc2ccccc2cc1O | 11.9* | 17.8 | 0.622 | 12.3* | 15.0* | 14.3* | 13.8* | 13.9 | 8.2 | 9.3 | 13.7
NC(=O)C(=NOC(=O)c1ccco1)c1nc(-c2ccc(Br)cc2)cs1 | / | / | 0.656 | / | / | / | / | / | / | / | /
COc1ccc(Nc2cc(C)c3c(O)cccc3n2)cc1 | 0.8 | -18.6 | 0.545 | 7.1 | 3.0 | / | / | / | / | / | /
O=C(NCCc1cccc(F)c1)C1CCC(=O)N(CCCc2ccccc2)C1 (stereo not given) | 1.5 | 3.0 | 0.701 | 0.6 | 1.6 | / | / | / | / | / | /
O=C(NCCC1=CCCCC1)C1CCN(S(=O)(=O)c2ccccc2)CC1 | -2.6 | -2.4 | 0.686 | 3.5 | -2.2 | / | / | / | / | / | /
N=C(N)SCc1ccc(Cl)cc1Cl | 68.4* | -5.7 | 0.117* | 71.9* | 81.6* | 86.0* | 66.2* | 89.0* | 68.2* | 69.3* | 90.4*
O=C(NC(NC(=S)Nc1ccc(Cl)cc1)C(Cl)(Cl)Cl)c1ccco1 (stereo not given) | 15.4* | -52.5 | / | 20.3* | 18.2* | 14.0* | 18.4* | 18.3 | 10.1 | 14.9 | 16.3
CC1COc2c(N3CCN(C)CC3)c(F)cc3c(=O)c(C(=O)O)cn1c23 (stereo not given) | 97.8* | 117.0* | 0.0615* | 98.1* | 98.7* | 100.2* | 99.6* | 101.2* | 101.1* | 102.3* | 102.4*
C=CCN1c2ccccc2[C@]23CC(C(=O)OC)N(C(=O)CC(C)C)C2=NC(C(=O)OC)=C(C(=O)OC)C13 (stereo not given in full) | / | / | 0.741 | / | / | / | / | / | / | / | /
CCCCOC(=O)c1ccc(NC(=S)N2CCN(c3ncc4c(=O)c(C(=O)O)cn(CC)c4n3)CC2)cc1 | 4.5 | 1.7 | 0.65 | 3.4 | 3.2 | / | / | / | / | / | /
Cc1cc2ncn(/N=C/c3ccc([N+](=O)[O-])o3)c2cc1C | 31.5* | 3.2 | / | 13.6* | 85.8* | 99.3* | 11.6* | 46.4* | 5.3 | 7.5 | 57.4*
O=C(O)C1=CCC(c2ccc(Cl)cc2)N(S(=O)(=O)c2ccc(Cl)cc2)C1 (stereo not given) | / | / | 0.674 | / | / | / | / | / | / | / | /
Nc1ncn([C@@H]2O[C@H](CO)[C@@H](O)[C@H]2O)c(=O)n1 | 93.2* | -1.8 | / | 61.7* | 95.6* | 90.6* | 28.9* | 94.2* | 47.7* | 56.1* | 102.7*
Cc1ccc(S(=O)(=O)CCC(=O)NNC(=O)CN(C)S(=O)(=O)c2ccc(C)cc2)cc1 | -1.4 | 3.2 | 0.664 | 3.3 | -0.5 | / | / | / | / | / | /
Cn1nnnc1SCC1=C(C(=O)O)N2C(=O)[C@@H](NC(=O)[C@H](O)c3ccccc3)[C@H]2SC1 | -0.6 | -9.3 | / | / | -1.9 | / | / | / | / | / | /
CCCNC(=O)c1ccc2c(=O)c(O)c(-c3ccc(Cl)c([N+](=O)[O-])c3)[nH]c2c1 | 11.3* | 1.9 | / | 16.1* | 13.7* | 11.4 | 12.9* | 11.9 | 9.5 | 11.7 | 13.8
COCCN=c1scc(-c2cccs2)n1/N=C/c1ccc(O)c(O)c1O | 11.5* | 12.5 | / | 15.2* | 14.5* | 13.7* | 11.3* | 11.8 | 8.1 | 8.2 | 11.7
CNC(=S)N1CCN(c2c(F)cc3c(=O)c(C(=O)O)cn(C4CC4)c3c2OC)CC1C (stereo not given) | 99.1* | 73.5* | 0.045* | 99.7* | 100.7* | 100.2* | 101.2* | 99.4* | 101.4* | 102.9* | 102.5*
